Source: PubChem (National Center for Advancing Translational Sciences (NCATS))
Shown are actives, neighbours in structure and some others; about 2.4% of the full set was active somewhere.
POLB inh – DNA polymerase beta (human) inhibition; P06746; Pol beta primer extension/strand displacement, fluorescence kinetic; Potency, µM (highest dose often 114 µM), actives largely listed as inhibitors; hit rate 1.3% among 340,000
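Values derive from four-parameter Hill fits of normalized kinetic data: reads at 0 and 10 min following addition of 50 nM substrate to 10 nM Pol beta preincubated 15 min with compound.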
WRN helicase inh – inhibitors of human WRN helicase | Q14191 | WRN helicase unwinding, fluorescent forked duplex, kinetic | Potency, µM (highest dose often 114 µM), usual class: inhibitors | hit rate 0.46% among 360,000; also: nearly all actives have a fitted effect of over 55% in size
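Enzyme (20 nM final) and test compound sit together 15 min at room temperature before substrate addition. Substrate is a single-forked duplex oligonucleotide (100 nM) labelled with fluorophore and quencher, with 2 mM ATP; helicase unwinding raises red fluorescence, read kinetically.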
FEN1 inh – inhibitors of human flap endonuclease 1. Potency, µM (series often up to 114 µM), usual class: inhibitors. Recombinant FEN1 flap cleavage, fluorescence, 15 min. hit rate 0.35% among 390,000. P39748; also: nearly all actives have a fitted effect of over 65% in size
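Potency values derive from four-parameter Hill fits of normalized qHTS data. The reaction used 10 nM FEN1 preincubated 15 min at room temperature with compound, then 50 nM DNA substrate, read at 0 and 15 min.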
POLK inh – inhibitors of human DNA polymerase kappa; AID 588579; hit rate 0.53% among 400,000; Potency, µM (highest dose often 107 µM), usual class: inhibitors; purified Pol kappa, fluorescent DNA synthesis assay, 10 min
Target sequence (Q9UBT6 whole entry, looked up): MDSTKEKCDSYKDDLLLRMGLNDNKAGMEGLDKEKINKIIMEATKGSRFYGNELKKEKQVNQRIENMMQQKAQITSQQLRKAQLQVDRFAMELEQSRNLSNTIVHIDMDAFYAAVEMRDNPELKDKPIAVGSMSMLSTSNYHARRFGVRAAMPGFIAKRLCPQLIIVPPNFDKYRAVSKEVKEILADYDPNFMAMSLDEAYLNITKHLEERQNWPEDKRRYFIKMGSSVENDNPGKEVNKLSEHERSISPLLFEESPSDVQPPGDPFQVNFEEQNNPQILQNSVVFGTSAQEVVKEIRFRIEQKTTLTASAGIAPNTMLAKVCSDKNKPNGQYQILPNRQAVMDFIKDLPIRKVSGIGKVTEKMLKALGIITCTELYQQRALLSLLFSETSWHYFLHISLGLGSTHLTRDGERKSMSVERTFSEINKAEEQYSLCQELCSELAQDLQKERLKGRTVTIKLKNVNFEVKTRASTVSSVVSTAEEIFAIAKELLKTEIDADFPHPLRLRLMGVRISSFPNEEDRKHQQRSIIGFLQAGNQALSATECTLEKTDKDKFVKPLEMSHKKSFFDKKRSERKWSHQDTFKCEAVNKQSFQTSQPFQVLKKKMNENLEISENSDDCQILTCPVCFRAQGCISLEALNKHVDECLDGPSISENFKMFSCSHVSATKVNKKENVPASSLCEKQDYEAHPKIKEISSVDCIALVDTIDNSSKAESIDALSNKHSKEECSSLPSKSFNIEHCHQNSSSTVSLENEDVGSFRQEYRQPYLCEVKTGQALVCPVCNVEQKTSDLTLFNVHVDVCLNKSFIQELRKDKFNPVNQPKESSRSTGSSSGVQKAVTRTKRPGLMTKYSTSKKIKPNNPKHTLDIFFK
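50 nM final substrate added after 15 min RT preincubation of 10 nM Pol kappa with compound; fluorescence read at 0 and 10 min.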
POLH inh – inhibitors of human DNA polymerase eta; Q9Y253; recombinant Pol eta, fluorescent DNA replication assay; Potency, µM (doses to about 114 µM), actives largely listed as inhibitors; hit rate 1.2% among 390,000; AID 588591
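Fluorescent replication assay: 50 nM final substrate added after a 15 min room-temperature compound preincubation with 10 nM enzyme. Signal taken at 0 min and again at 10 min.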
Pol iota inh – blocks human DNA polymerase iota activity; hit rate 1% among 390,000; Pol iota fluorescent replication assay, 10 min; Potency, µM (top dose mostly 115 µM), usual class: inhibitors; Q9UNA4
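Fluorescent replication assay read twice, at 0 min and 10 min after adding 50 nM (final) substrate. Enzyme (10 nM) and compounds were first incubated 15 min at room temperature; enzyme-free buffer wells were negative controls.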
Of the large screens only hits and unclear results are named; the others gave an inactive call; ! = not active in a repeat. Calls follow the shape of the dose curve; as a rule, active = well fitted curve in the direction sought with a large enough effect; inconclusive = small, poorly fitted or top-dose-only effect, or another doubt; inactive = no such curve, though single readings can be large; an effect the other way counts as inactive or inconclusive.

Cc1nn2c(-c3cccc(NC(=O)CN4CCOCC4)c3)nnc2c2ccccc12	FEN1 inh inconclusive, POLH inh inconclusive, Pol iota inh 40µM (no result: POLB inh)
COc1cccc(Cn2c(=O)c(C)nc3cnc(OCc4ccccc4)nc32)c1	none (no result: POLB inh, WRN helicase inh, FEN1 inh, POLH inh, Pol iota inh)
CSc1nc(NCc2ccco2)c2c3c(sc2n1)CN(C)CC3	POLB inh 39.8µM (no result: WRN helicase inh, FEN1 inh, POLK inh, POLH inh, Pol iota inh)
Nc1scc2c(C(=O)N/N=C/c3ccc(Cl)cc3)nn(-c3ccccc3)c(=O)c12	POLK inh inconclusive, Pol iota inh 6.31µM
CCOc1ccc(NC(=O)N(Cc2c[nH]c3ccccc23)C2CCCCCC2)cc1	none (no result: WRN helicase inh)
COCC(C)N1C(=O)Cc2c1nc(N)c1c(N)nc(N3CCN(c4ccccc4F)CC3)c(C#N)c21 (configuration not stated)	Pol iota inh 18µM
Cc1ccccc1S(=O)(=O)N1CCN(c2nc(-c3cccs3)nc3ccccc23)CC1	none (no result: POLB inh, WRN helicase inh, POLH inh)
O=C(COc1ccccc1C(=O)Nc1ccccc1)Nc1ccc(-c2ccccc2)cc1	none (no result: POLB inh, WRN helicase inh, POLH inh)
NC(=O)c1cccc2c1C(=O)N(C1CCCCC1)C2	POLB inh inconclusive, POLK inh inconclusive, POLH inh 50µM, Pol iota inh inconclusive
CC(C)(C)c1nc2ccccc2c2nnc(SCC(=O)Nc3nccs3)n12	none
COc1ccc(C(=O)NC(C(=O)OCC(=O)Nc2sccc2C(N)=O)C(C)C)cc1 (configuration not stated)	POLH inh 89.1µM, Pol iota inh inconclusive (no result: POLB inh)
O=C(c1nnsc1S(=O)c1ccc(Cl)cc1)N1CCOCC1 (configuration not stated)	WRN helicase inh 25.1µM, Pol iota inh inconclusive
CC(C)C(=O)Nc1ccc(C(=O)NNC(=O)C(c2ccccc2)c2ccccc2)cc1	POLB inh inconclusive, Pol iota inh 79µM
O=C(NC[C@H]1CCCO1)c1cccc2c1C(=O)c1ccc(-c3ccc(F)cc3OCc3ccccc3)cc1S2(=O)=O	none (no result: POLB inh)
CNC(=O)CSc1nnc(-c2ccco2)n1-c1ccccc1	POLB inh inconclusive
CCc1ccc(NS(=O)(=O)c2ccc3[nH]cc(C(=O)N4CCc5ccccc54)c(=O)c3c2)cc1	POLB inh 18µM, POLK inh inconclusive, POLH inh inconclusive
Nc1cc(-c2nn[nH]n2)ccc1F	POLK inh inconclusive, POLH inh 11.2µM, Pol iota inh inconclusive
O=C(Nc1nnc(C2CC2)s1)C1Cc2ccccc2CN1C(=O)c1ccco1 (configuration not stated)	POLB inh 7.9µM, POLH inh inconclusive, Pol iota inh 28µM
Cc1cc(/C=C(\C#N)C(=O)Nc2ccccc2)c(C)n1-c1cccnc1	none
Nc1cccc2c(=O)[nH]ccc12	none (no result: POLB inh, WRN helicase inh, FEN1 inh, POLH inh, Pol iota inh)
CCn1cc2nc(SCC(=O)Nc3ccccc3C(F)(F)F)n(Cc3ccc(C)cc3)c(=O)c2n1	POLB inh 10µM, FEN1 inh inconclusive, POLK inh inconclusive, Pol iota inh 44.7µM (no result: WRN helicase inh)
Nn1cnnc1N/N=C/c1ccc(Cl)c([N+](=O)[O-])c1	POLB inh inconclusive, FEN1 inh inconclusive, Pol iota inh 3.16µM
CCc1cnc2ccccc2c1/C=C/c1ccc(N(C)C)cc1	none (no result: POLB inh, WRN helicase inh, POLH inh)
O=C(NC1CCCCC1)c1cnn2c1NC(=C1CC1)C=C2C(F)F	none (no result: POLB inh, WRN helicase inh, POLH inh)
O=C1CC(c2ccco2)Cc2[nH]c(=O)c(C(=O)Nc3ccccc3)cc21 (configuration not stated)	none (no result: POLB inh, WRN helicase inh, POLH inh)
O=C(O)c1cccc(O)c1O	none (no result: POLB inh)
Oc1ccc2ccccc2c1/C=N/c1nc2c(s1)CCCC2	Pol iota inh inconclusive
CCOc1ccccc1-n1nnc(-c2nc(-c3ccccc3C)no2)c1C	none (no result: WRN helicase inh)
C=CCOC(=O)c1[nH]c2c(c1C)C(=O)CC(c1ccco1)C2 (configuration not stated)	POLB inh 13µM, WRN helicase inh inconclusive, POLK inh inconclusive, POLH inh 25µM, Pol iota inh inconclusive
N#C/C(=C\c1ccc(OC(=O)c2cccs2)cc1)c1nc2ccccc2[nH]1	POLB inh 35µM, WRN helicase inh inconclusive, POLH inh inconclusive
O=C1C(=Cc2ccco2)CCCC1=Cc1ccco1	WRN helicase inh inconclusive, FEN1 inh inconclusive, POLK inh 50.1µM, POLH inh 22.4µM, Pol iota inh 20µM (no result: POLB inh)
CCSc1ncc(Cl)c(C(=O)N(Cc2ccc(N(C)C)cc2)C2CCS(=O)(=O)C2)n1 (configuration not stated)	none
CCCCOC(=O)c1ccc(NC(=O)CSc2nc3c(c(=O)[nH]2)CCC3)cc1	none (no result: WRN helicase inh, POLH inh)
CC[C@H](C)[C@H](N)C(=O)N[C@@H](CC(N)=O)C(=O)N1CCC[C@H]1C(=O)N[C@H](C(=O)N[C@@H](Cc1ccc(O)cc1)C(=O)N[C@@H](CCCN=C(N)N)C(=O)N[C@@H](CC(C)C)C(=O)N[C@@H](CCCN=C(N)N)C(=O)N[C@@H](Cc1ccc(O)cc1)C(N)=O)[C@@H](C)CC	none (no result: POLB inh, WRN helicase inh, FEN1 inh, POLH inh, Pol iota inh)
CC(=O)OCC(NC(=O)C(COCc1ccccc1)NC(=O)OC(C)(C)C)C1OC(n2cc(F)c(=O)[nH]c2=O)C(OC(C)=O)C1OC(C)=O (configuration not stated)	none (no result: POLB inh, WRN helicase inh, POLH inh)
CCOC(=O)c1ccc(NC(=O)CSc2ncc(S(=O)(=O)c3ccc(C)c(Cl)c3)c(=O)[nH]2)cc1	POLB inh 89.1µM, FEN1 inh inconclusive, POLH inh inconclusive, Pol iota inh inconclusive (no result: WRN helicase inh)
O=c1c2ccccc2nc2c3ccccc3c(NCCN3CCOCC3)nn12	POLB inh 40µM (no result: WRN helicase inh, FEN1 inh, POLK inh, POLH inh, Pol iota inh)
CCc1ccc(CNC(=O)CSCc2cnn(-c3ccccc3)c2-n2cccc2)cc1	none (no result: WRN helicase inh, POLH inh)
COc1ccc(/C=C2/SC(=O)N(CCC(=O)Nc3ccc(S(=O)(=O)Nc4nccs4)cc3)C2=O)cc1	POLB inh 22µM, WRN helicase inh inconclusive, FEN1 inh inconclusive, POLH inh 32µM, Pol iota inh inconclusive
CC1COC(=O)O1 (configuration not stated)	none (no result: POLB inh, WRN helicase inh, FEN1 inh, POLH inh, Pol iota inh)
O=c1c([N+](=O)[O-])c(O)c2ccccc2n1Cc1ccccc1	FEN1 inh 11µM
Cc1cc2[nH]c(=O)c(=O)[nH]c2cc1S(=O)(=O)N1CCN(c2ccccc2F)CC1	none
CCCS(=O)(=O)NCCc1csc2nc(-c3ccc(OC)cc3)nn12	none (no result: WRN helicase inh)
OC(C1=C/C(=C\c2ccncc2)c2ccccc21)c1ccncc1 (configuration not stated)	none (no result: POLB inh, WRN helicase inh, POLH inh)
COc1ccc(C(=O)Nc2cccc(/C=C(\CCC(=O)O)c3nc4ccccc4s3)c2)cc1	POLB inh inconclusive, FEN1 inh inconclusive, POLK inh inconclusive, POLH inh 56µM, Pol iota inh inconclusive
O=[N+]([O-])c1ccccc1/C=C/C=N/n1c(-c2cc(-c3ccccc3)n[nH]2)n[nH]c1=S	POLB inh 10µM, FEN1 inh inconclusive, POLH inh 32µM, Pol iota inh inconclusive
CCOc1ccc(CNC(=O)CCCn2nc(C)c3sc4ccccc4c3c2=O)cc1	FEN1 inh inconclusive, Pol iota inh 89.1µM (no result: WRN helicase inh)
O=S(=O)(c1ccc2c(c1)OCO2)N1CCN(c2nc(-c3cccs3)nc3ccccc23)CC1	none (no result: POLB inh, WRN helicase inh, POLH inh)
COc1cc(-c2cccs2)cc(=O)c2c(C)oc(C)c12	POLB inh 14.1µM, Pol iota inh inconclusive
CC(N=Cc1cccc(O)c1O)c1ccccc1 (configuration not stated)	POLB inh 2.51µM, WRN helicase inh 31.6µM, FEN1 inh 35.5µM, POLK inh 12.6µM, POLH inh inconclusive, Pol iota inh 8.91µM
Oc1ccccc1Oc1c(F)c(F)nc(N2CCCC2)c1F	POLB inh 45µM, Pol iota inh inconclusive
CCCCCCCCN1[C@@H](CC(=O)O)c2ccc(/C=C/C(=O)O)cc2S1(=O)=O	POLK inh inconclusive (no result: POLB inh, WRN helicase inh, POLH inh)
O=C(Cn1sc2ccccc2c1=O)NC12CC3CC(CC(C3)C1)C2	WRN helicase inh 39.8µM, Pol iota inh inconclusive
